This note sets out measurements from ChEMBL document CHEMBL4513216, “Probing the Open Global Health Chemical Diversity Library for Multistage-Active Starting Points for Next-Generation Antimalarials” (ACS Infect Dis, 2020).

About 2,100 (3.2%) of roughly 65,000 compounds showed an effect of 50% or more. The median lay at about -52%. The sample as a whole holds a higher share of strong results than the screen did.

In this assay the test system is Plasmodium falciparum. As to the kind of experiment: Screen against P. falciparum Asexual Blood Stage (ABS), at 5uM. Format: functional, Dd2. As to conditions: tested at 5 uM.
On to `CN(CC(=O)Nc1cnn(-c2ccccc2S(C)(=O)=O)c1)C1CC1`, for which the INHIBITION was -85.55%. As for `c1ccc(NCc2cnc3n2CCN(C2CCOC2)CC3)nc1` (stereo not drawn), the INHIBITION is listed as -124%. Under `CN(Cc1cccnc1N)Cc1cccc2ncccc12` stands 15.1%; under `Cc1nc(Nc2cnccn2)cc(C2CN(C(C)C)C2)n1`, -131%; under `OC[C@H]1CN(Cc2c(Cl)cncc2Cl)C[C@H]1CN1CCOCC1`, -53.1%. `COCCn1cncc1CN1CCCC(C)(c2ccccc2)C1` (stereo not drawn): the INHIBITION is reported as 61.5%. For the molecule `CN(Cc1ccccc1)S(=O)(=O)N1C[C@@H](C(=O)O)[C@H](C2CC2)C1`, the INHIBITION is listed as -76.5%. To `COc1ccc2nnc(CCCC(=O)NCCc3ccccn3)n2n1` belongs -138%; to `c1csc(CCNc2nc(-c3ccncc3)nc3c2CCNCC3)c1`, 53.5%. In the case of `COc1ccc(CN2C[C@H]3CN(Cc4ccncc4)C(=O)[C@H]3C2)cc1`, the INHIBITION was -22.1%. To `OC1CCN(c2ccnc(NCCc3ccccc3Cl)n2)C1` (stereo not drawn) belongs 61.6%. To `CC(C)(C)n1nnnc1CN(CCc1ccccc1)Cc1ccccc1` belongs 20.2%. To `Cc1cc(N2CCC(N(C)C(=O)c3ccc(C#N)cc3)CC2)nc(C)n1` belongs -6.47%; to `CCN1CC(C)(C)CN(C(=O)CCc2ccccc2)CC1=O`, -37%. On to `Cc1ccc(C(CNCc2cccnc2)N2CCOCC2)s1` (stereo not drawn), for which the INHIBITION is -0.0343%.

For `COCCNC(=O)c1ccc2ccc(N(C)CC3CC3)n2c1`, the INHIBITION is reported as 60.1%. Under `O=C(CN1CCCC1c1cccs1)N1CCc2sccc2C1` (stereo not drawn) stands 3.62%; under `CN1CC(c2ccccc2)CC2(CCN(C(=O)c3ccccc3)CC2)C1` (stereo not drawn), 18.1%. To `Cc1nnc2ccc(N3CCC(C(=O)Nc4nccs4)CC3)nn12` belongs -16.3%; to `CCn1ncc2c1CCCC2NCc1cccc2c1OCCO2` (stereo not drawn), -36%; to `CCN(CC)S(=O)(=O)N1CC[C@H](c2ccccc2)[C@@H]2[C@H]1CCCCN2C`, 41.2%.

In the case of `Cc1cc(C)n(C2CN(CC(=O)N(C)Cc3cnn(C)c3)C2)n1`, the INHIBITION is on record as -98.1%. To `Cc1cc(C)c2cc(CNCc3cccnc3)c3nn(C)c(=O)n3c2c1` belongs 31.5%; to `Cc1ccc(C(=O)N2CCCC(c3cc(C(F)(F)F)[nH]n3)C2)o1` (stereo not drawn), -50.8%. Under `CN(C)c1cccc(C(=O)N2C[C@@H]3CC[C@H]2CN(C(=O)C2CCC2)C3)c1` stands -111%. Under `O=C(COc1ccc2c(c1)CCC2)NS(=O)(=O)c1cccnc1` stands 51.8%.

With `Cc1csc(N2CCCN(C(=O)C3(C#N)CCCCC3)CC2)n1`, the INHIBITION is on record as -43.4%. To `CC(C)c1nn(C)c(N(C)C)c1CNCc1cccc2cccnc12` belongs 67.5%; to `c1cncc(COCc2nnc3n2CCN(Cc2ccsc2)C3)c1`, -113%; to `O=C(COCC1CC1)NCC(c1ccccc1)N1CCc2sccc2C1` (stereo not drawn), -122%.

On to `COc1ccc2c(c1)C(NCCc1c(C)noc1C)CCCO2` (stereo not drawn), for which the INHIBITION is listed as 32.9%. On to `Cc1noc(C)c1CN1CCO[C@H]2CN(Cc3cccc(F)c3)C[C@H]21`, for which the INHIBITION is -32.1%.

Consider `CN1CCCC2(CCN(S(=O)(=O)c3ccc(-c4cnco4)s3)C2)C1=O` (stereo not drawn), for which the INHIBITION is given as -16.8%. To `COc1ccccc1OCCNCc1c(C)nn(C)c1N(C)C` belongs 60%; to `CS(=O)(=O)N1CCC2(CC1)CC(NCC1CC1)c1ccccc12` (stereo not drawn), 48.3%. To `COc1cc(CNCC(O)c2ccccc2)cc2c1OCO2` (stereo not drawn) belongs 61.1%; to `Cc1noc(CN(C)CC2CCN(CCO)CC2)n1`, -64%.

For the molecule `N#CC1(C(=O)N2C[C@H](Nc3ncccn3)[C@@H](C3CC3)C2)CCOCC1`, the INHIBITION is recorded as -92.4%. With `Cc1cc(C)nc(N2CCC(OCCN3CCCCC3)C2)n1` (stereo not drawn), the INHIBITION is listed as 13.3%. As for `N#Cc1ccsc1NC(=O)CN1CCOC(Cn2cccn2)C1` (stereo not drawn), the INHIBITION is given as -49.6%. To `Cc1ccc(F)c(S(=O)(=O)N2CCCC2c2ccncc2)c1` (stereo not drawn) belongs -73.9%; to `c1ccc2c(c1)ccn2CCCNC1CCOC2(CCOCC2)C1` (stereo not drawn), 61.8%; to `Cc1cnn(CCNCC(O)COc2ccc(C#N)cc2)c1` (stereo not drawn), -106%. In the case of `CN(C)CCN(Cc1ccc(Cl)cc1)C(=O)c1ccn(C)c(=O)c1`, the INHIBITION was -73.6%.

For the molecule `CC(=O)N1[C@H](CN(C)C)C[C@@H]2CN(C(=O)c3ccno3)CC[C@@H]21`, the INHIBITION is 22.2%. Under `Cc1cc(CNC(=O)c2cnoc2C)c(C)o1` stands -78%.

As to `c1cnnc(N2CCCC2CNCCc2cccs2)c1` (stereo not drawn), the INHIBITION is given as 40%. Take `c1cnc(N2CC3(CCN(C4CCOCC4)CC3)c3ccccc32)nc1`: the INHIBITION is on record as 64%. On to `CNC(=O)CN1CCC(OCc2ccc(Cl)c(Cl)c2)CC1`, for which the INHIBITION is -0.573%.

As to `CC(C)CNC(=O)[C@H]1C[C@H]2CN(C(=O)Nc3ccc(F)cc3)C[C@@H]1O2`, the INHIBITION is -5.8%. As for `COc1cc(N2CCC3(CC(=O)N(Cc4csc(C)n4)C3)C2)ncn1` (stereo not drawn), the INHIBITION was -10.7%. Under `O=C(O)CN1CCC(F)(F)C2(CCN(c3ccccc3)C2)C1` (stereo not drawn) stands 67.6%; under `Cc1ccc(N2CC[C@H](OCC3CC3)[C@@H]2Cc2cccnc2)nn1`, -79.3%; under `CN(CC(O)CO)c1nc(-c2cccnc2)nc2c1CCNC2` (stereo not drawn), -79.7%. `Cc1ccc(CN2CCc3onc(C(=O)NCCN(C)C)c3C2)o1`: the INHIBITION is reported as -43.9%. Take `CCNC(=O)CCN1CCCC1c1cccc2c1OCCO2` (stereo not drawn): the INHIBITION is listed as 52.7%. Regarding `COCCN1CCN(Cc2cccc(C(=O)N(C)C)c2)CC1`, the INHIBITION is listed as 7.48%.

Take `c1cc(-c2cnccn2)cc(-c2ccn(CCCN3CCCCC3)n2)c1`: the INHIBITION was 21.9%.

Turning to `COCC(=O)N1CCN(Cc2cccnc2)c2ncccc2C1`, the INHIBITION is -53.1%.

On to `Cc1ncc(CN(C)Cc2nc3cc(Cl)ccc3n2C)s1`, for which the INHIBITION was -54.3%.

With `Cc1cccc(OCCNC(=O)CN2CCCC2c2noc(C)n2)c1` (stereo not drawn), the INHIBITION was 31.6%. To `O=C(Cn1nc(-c2ccc(F)cc2)oc1=O)NCc1ccncc1` belongs -63.3%; to `CCN(CCS(=O)(=O)c1ccc(Cl)cc1)Cc1ccc(OC)c(OC)c1`, -18.6%. As for `Cc1cc2n(n1)CC(CNCc1ccc(-n3cccn3)cc1)CN2` (stereo not drawn), the INHIBITION was 53.4%.

For the molecule `O=C([C@@H]1COC[C@H]2CN(C3CCCC3)C[C@H]21)N1CCC(F)CC1`, the INHIBITION is -68.8%. Under `CC(C)n1c(=O)c2ccccc2n(CCCN(C)C)c1=O` stands 59.5%; under `COc1ccc(C2(C(=O)NC3CCc4nccn4C3)CCCC2)cc1` (stereo not drawn), 47.5%. Under `COc1ccc2c(c1)C(NCCc1ncc(C)s1)CCCO2` (stereo not drawn) stands -31.7%.
